Measured values from PubChem BioAssay AID1851 (National Center for Advancing Translational Sciences (NCATS), 2009).
Among all 16,000 compounds or so, about 5,800 (36%) were called active. About 23% were inconclusive and are not listed. This is one part of the list. Unmarked numbers belong to inactive results. Calls come from the whole dose curve; as a rule, active = well fitted curve in the direction sought with a large enough effect; inconclusive = small, poorly fitted or top-dose-only effect, or effect the other way; inactive = no such curve, though single readings can be large or run the other way.

Molecular target: Cytochrome P450 2C19 (Homo sapiens) (UniProt P33261)
Assay: Cytochrome panel assay with activity outcomes
Conditions: recombinant CYP, pro-luciferin dealkylation, luminescence, p450-cyp2c19; series mostly up to 57.1 µM; activity, negative = inhibition: at the top concentration
% is set by controls: 0 for no effect and ±100 for the full control effect.

Sequence of Cytochrome P450 2C19 (Homo sapiens) (P33261 whole entry, looked up): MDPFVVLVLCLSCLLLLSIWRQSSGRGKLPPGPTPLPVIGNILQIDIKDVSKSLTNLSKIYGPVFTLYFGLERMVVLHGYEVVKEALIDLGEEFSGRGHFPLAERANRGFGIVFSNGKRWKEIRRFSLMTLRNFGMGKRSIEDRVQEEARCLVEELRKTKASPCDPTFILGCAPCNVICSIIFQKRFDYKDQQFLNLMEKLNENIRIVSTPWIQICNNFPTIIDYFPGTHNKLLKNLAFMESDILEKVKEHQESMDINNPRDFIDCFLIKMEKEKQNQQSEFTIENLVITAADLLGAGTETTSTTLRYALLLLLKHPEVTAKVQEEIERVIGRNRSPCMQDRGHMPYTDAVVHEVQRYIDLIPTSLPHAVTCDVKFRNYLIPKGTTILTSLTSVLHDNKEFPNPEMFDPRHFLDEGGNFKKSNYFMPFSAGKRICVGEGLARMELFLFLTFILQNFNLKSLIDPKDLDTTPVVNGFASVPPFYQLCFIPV

| SMILES | activity, negative = inhibition | AC50 |
| --- | --- | --- |
| Cc1cc2ccc(OC(=O)c3ccc(N=C(N)N)cc3)cc2oc1=O | 13.8% [at 11.4 µM] |  |
| Cc1ccc(S(=O)(=O)Nc2ccccc2C=O)cc1 |  | 5.01 µM (active) |
| CC(C)CCOc1ccc(NC(=O)C2OC3OC(C)(C)OC3C3OC(C)(C)OC23)cc1 (stereo not given) | -23% |  |
| CCCCOC(OCCCC)[C@H](O)CSc1ccc2ccccc2c1 |  | 3.16 µM (active) |
| Cc1[nH]n(-c2ccccc2)c(=O)c1CCOC(=O)c1ccc(C(F)(F)F)cc1 |  | 3.98 µM (active) |
| Cc1cc(C)nc(SCCc2cccc[n+]2C)n1 | 66.4% [at 11.4 µM] |  |
| Cc1ccc(C(=O)Nc2cc(Cl)ccc2OC(=O)c2ccc(C)cc2)cc1 |  | 11.2 µM (active) |
| COc1ccc2c3c([nH]c2c1)[C@H]1C[C@@H]2[C@@H](C[C@@H](O)[C@H](OC)[C@H]2C(=O)O)CN1CC3 | 19% [at 11.4 µM] |  |
| CCCCCCCCCCCCCCC/C=C\[C@H](O)[C@@H](NC(=O)CCCCCCCCCCCCC)OC (tested in a mixture with another compound) | -16.6% |  |
| O=C(O)CN(CCN(CC(=O)O)CC(=O)O)CC(=O)O.[Cu] | -41.9% [at 11.4 µM] |  |
| Cc1nc2cnc(N3CCOCC3)nc2n(Cc2cccs2)c1=O | -25.7% |  |
| CCC1(C)Cc2c(sc3nnn(CC(=O)Nc4ccc(C)cc4)c(=O)c23)CO1 (stereo not given) |  | 10 µM (active) |
| COc1ccc(C2C(C#N)=C(N)Oc3n[nH]c(C)c32)cc1CN1CCN(c2ccc(F)cc2)CC1 (stereo not given) |  | 5.01 µM (active) |
| CCc1cc(C(c2ccccc2OC)N2CCOCC2)c(NC(=O)c2ccccc2)s1 (stereo not given) |  | 11.2 µM (active) |
| NCCCCCCCCCCN | -14.1% |  |
| C[C@@H]1O[C@H](O[C@@H]2[C@@H](Oc3cc(O)c4c(c3)O[C@H](c3ccc(O)cc3)CC4=O)O[C@@H](CO)[C@@H](O)[C@H]2O)[C@@H](O)[C@H](O)[C@@H]1O | -34.9% [at 25.6 µM] |  |
| CCc1cc2c(nc1CC)CCN(CC/C(C)=N/O[C@@H]1O[C@H](COC(C)=O)[C@H](OC(C)=O)[C@H](OC(C)=O)[C@H]1OC(C)=O)C2 | 6.45% [at 11.4 µM] |  |
| CCN1C(=O)[C@@H]2[C@H]3C(=CC[C@@H]2C1=O)C1(OCCCO1)[C@H]1O[C@@H]1[C@H]3O |  | 1.58 µM (active) |
| CCNc1ccc(Br)cc(C(=O)/C=C/c2ccc3c(c2)OCO3)c1=O |  | 3.98 µM (active) |
| Cc1cc(C)cc(-n2nnnc2-c2cn(C)nc2C(F)(F)F)c1 |  | 2.51 µM (active) |
| OC[C@H]1NC[C@H](O)[C@@H](O)[C@H]1O | 17.1% |  |
| CCOc1c2ccc(C(=O)NCc3ccco3)cc2nn1CC | -25.6% |  |
| Cc1nc(SCC(=O)Nc2ccc(N3CCOCC3)cc2)nc(C)c1C |  | 25.1 µM (active) |
| COc1ccc(-c2nc3cnc(N4CCN(C)CC4)nc3n(CCC#N)c2=O)cc1 |  | inactive |
| C[C@@H](N1CCOCC1)[C@@](O)(c1ccccc1)c1ccccn1 | 5.67% [at 11.4 µM] |  |
